PubChem BioAssay AID1159580 (chemical genetic matrix, 2015)
Where “and” joins values, the source holds several entries; their conditions need not be identical. Identical values can stand only once. About 2,000 (36%) of roughly 5,500 compounds were called active. Roughly 18% stayed inconclusive and do not appear here. Rule as the data show it: active = normalized growth mostly below about 0.91 (no sharp cut-off); inconclusive = no clear call, values can overlap the other calls; inactive = mostly above about 0.92. The list shows a part of the results.

Test: chemical genetic growth profiling, strain panel (AID 1159580);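 also: tested at 20 µM; growth read once vehicle control cultures reached saturation at 30 °C; 1 = growth at the plate median or of vehicle wells; lower values mean less growth of the strain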
Details: S. cerevisiae deletion strains, growth OD

Measured: normalized growth

Cc1c(N(C)C)c(=O)n(-c2ccccc2)n1C
inactive: locus YAL013W, strain DEP1, hits give low values 0.994 | locus YAL021C, strain ccr4, hits give low values 0.981 | locus YAL026C, strain drs2, hits give low values 0.977 | locus YAL030W, strain snc1, hits give low values 0.982 | locus YBL061C, strain skt5, hits give low values 1 | locus YBR009C, strain hhf1, hits give low values 0.976 | locus YBR021W, strain FUR4, hits give low values 1.01 | locus YBR023C, strain chs3, hits give low values 0.983 | locus YBR171W, strain sec66, hits give low values 0.987 | locus YBR229C, strain ROT2, hits give low values 0.978 | locus YBR231C, strain swc5, hits give low values 0.99 | locus YBR279W, strain paf1, hits give low values 0.996 | locus YCL011C, strain gbp2, hits give low values 1.01 | locus YCL016C, strain dcc1, hits give low values 0.993 | locus YCL029C, strain bik1, hits give low values 0.972 | locus YCL061C, strain MRC1, hits give low values 0.979 | locus YCL069W, strain vba3, hits give low values 1 | locus YCR088W, strain abp1, hits give low values 1 | locus YDL005C, strain med2, hits give low values 0.96 | locus YDL035C, strain GPR1, hits give low values 0.995 | locus YDL040C, strain nat1, hits give low values 0.991 | locus YDL074C, strain BRE1, hits give low values 0.984 | locus YDL101C, strain DUN1, hits give low values 0.983 | locus YDL134C, strain PPH21, hits give low values 0.997 | locus YDL185W, strain tfp1, hits give low values 0.962 | locus YDL192W, strain arf1, hits give low values 0.98 | locus YDR001C, strain nth1, hits give low values 0.994 | locus YDR069C, strain doa4, hits give low values 0.971 | locus YDR101C, strain arx1, hits give low values 0.99 | locus YDR137W, strain rgp1, hits give low values 0.986 | locus YDR150W, strain NUM1, hits give low values 0.993 | locus YDR159W, strain sac3, hits give low values 0.948 | locus YDR162C, strain NBP2, hits give low values 0.993 | locus YDR195W, strain ref2 0.934 | locus YDR297W, strain sur2, hits give low values 1 | locus YDR318W, strain mcm21, hits give low values 0.989 | locus YDR334W, strain swr1, hits give low values 0.987 | locus YDR335W, strain msn5, hits give low values 0.993 | locus YDR388W, hits give low values 0.998 | locus YDR392W, strain spt3, hits give low values 1 | locus YDR502C, strain sam2, hits give low values 0.999 | locus YEL003W, strain gim4, hits give low values 0.997 | locus YEL037C, strain rad23, hits give low values 0.998 | locus YEL061C, strain CIN8 (second series), hits give low values 1.01 | locus YEL061C, strain CIN8, hits give low values 0.996 | locus YER015W, strain faa2, hits give low values 0.995 | locus YER016W, strain bim1, hits give low values 0.999 | locus YER110C, hits give low values 0.981 | locus YER111C, strain swi4, hits give low values 0.983 | locus YER155C, strain BEM2 (second series), hits give low values 0.989 | locus YER155C, strain BEM2, hits give low values 0.995 | locus YER167W, strain BCK2, hits give low values 0.99 | locus YFR010W, strain ubp6, hits give low values 0.986 | locus YGL078C, strain dbp3, hits give low values 0.997 | locus YGL086W, strain mad1, hits give low values 1 | locus YGL167C, strain pmr1, hits give low values 0.982 | locus YGL173C, strain kem1, hits give low values 0.96 | locus YGL227W, strain vid30, hits give low values 0.984 | locus YGL240W, strain doc1, hits give low values 0.972 | locus YGL248W, strain PDE1, hits give low values 0.998 | locus YGL253W, strain hxk2, hits give low values 1.02 | locus YGR078C, strain PAC10, hits give low values 0.985 | locus YGR135W, strain pre9, hits give low values 0.991 | locus YGR229C, strain SMI1, hits give low values 0.992 | locus YGR252W, strain gcn5, hits give low values 1.1 | locus YHR013C, strain ard1, hits give low values 0.964 | locus YHR027C, strain rpn1, hits give low values 0.996 | locus YHR030C, strain SLT2, hits give low values 0.976 and 1.04 | locus YHR079C, strain IRE1 (second series), hits give low values 0.99 | locus YHR079C, strain IRE1, hits give low values 1.01 | locus YHR094C, strain hxt1, hits give low values 0.978 | locus YHR129C, strain ARP1, hits give low values 0.993 | locus YHR142W, strain chs7, hits give low values 1.02 | locus YHR200W, strain rpn10, hits give low values 0.999 | locus YIL066C, strain RNR3, hits give low values 0.992 | locus YIL073C, strain SPO22, hits give low values 0.923 | locus YIL125W, strain kgd1, hits give low values 0.99 | locus YIR030C, strain dcg1, hits give low values 0.99 | locus YJL092W, strain hpr5, hits give low values 1 | locus YJL095W, strain BCK1 (second series), hits give low values 0.997 | locus YJL095W, strain BCK1, hits give low values 0.966 and 1.04 | locus YJL115W, strain asf1, hits give low values 0.995 | locus YJL129C, strain trk1, hits give low values 0.983 | locus YJL134W, strain LCB3, hits give low values 0.997 | locus YJL154C, strain vps35, hits give low values 0.987 | locus YJL166W, strain qcr8, hits give low values 0.982 | locus YJL168C, strain set2, hits give low values 0.99 | locus YJL187C, strain SWE1 (second series), hits give low values 0.975 | locus YJR043C, strain POL32, hits give low values 0.986 | locus YJR066W, strain TOR1, hits give low values 0.972 | locus YJR075W, strain HOC1, hits give low values 0.997
